From PubChem BioAssay (NCATS)
Results filed as inconclusive are left out. Where a call stands in place of a potency, no number is given. Activity calls are given as the source filed them. The call rests on the fitted dose curve; in most records, active means well fitted inhibition curve with a large enough effect; inconclusive means small, poorly fitted or top-dose-only effect; inactive means no such curve, though single readings can be large or run the other way.

Test system: Zika virus NS2B-NS3 protease (unlinked complex)
Test: Primary screen GU Rhodamine qHTS for Zika virus inhibitors: Unlinked NS2B-NS3 protease assay (AID 1347159); further: nearly all actives have a fitted effect of over 60% in size
Settings: Recombinant ZIKV NS2B-NS3 protease, Rhodamine110 substrate fluorescence; series mostly up to 107 µM
How it was run: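 Compounds, tested up to 114 microM, were incubated for 15 minutes with 25 nM unlinked NS2B-NS3 protease at pH 8.0. Cleavage of 1.5 microM Rhodamine110 substrate was then followed by fluorescence for 15 minutes.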

Structure (SMILES)	Potency
COc1ccccc1N1CCN(CCCNc2cc(=O)n(C)c(=O)n2C)CC1	inactive
CCCNC(=O)NS(=O)(=O)c1ccc(Cl)cc1	inactive
CCN1CCC[C@H]1CNC(=O)c1cc(S(N)(=O)=O)ccc1OC	inactive
CC(=O)O[C@]1(C(C)=O)CC[C@H]2[C@@H]3C=C(Cl)C4=CC(=O)[C@@H]5C[C@@H]5[C@]4(C)[C@H]3CC[C@@]21C	inactive
CC(=O)CCCCn1c(=O)c2c(ncn2C)n(C)c1=O	inactive
CC(C)NCC(O)COc1cccc2[nH]ccc12 (configuration not stated)	inactive

Test system: Zika virus NS2B-NS3 protease (linked construct)
Test: Primary screen NINDS Rhodamine qHTS for Zika virus inhibitors (AID 1347160); further: nearly all actives have a fitted effect of over 55% in size
Settings: purified NS2B-NS3 protease, Rhodamine110 substrate fluorescence; series mostly up to 57.1 µM
How it was run: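 Percent inhibition, normalized to uninhibited and enzyme-free controls, is fitted to a 4-parameter Hill equation. Fluorescence change comes from a 15-min cleavage of 1.5 microM bis-peptide Rhodamine110 substrate by 25 nM linked NS2B-NS3 at room temperature.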

Structure (SMILES)	Potency
COc1ccccc1N1CCN(CCCNc2cc(=O)n(C)c(=O)n2C)CC1	inactive
CCCNC(=O)NS(=O)(=O)c1ccc(Cl)cc1	inactive
CCN1CCC[C@H]1CNC(=O)c1cc(S(N)(=O)=O)ccc1OC	inactive
CC(=O)O[C@]1(C(C)=O)CC[C@H]2[C@@H]3C=C(Cl)C4=CC(=O)[C@@H]5C[C@@H]5[C@]4(C)[C@H]3CC[C@@]21C	inactive
CC(=O)CCCCn1c(=O)c2c(ncn2C)n(C)c1=O	inactive
CC(C)NCC(O)COc1cccc2[nH]ccc12 (configuration not stated)	inactive
